Screening data (PubChem)
NTR1 ag: activates human neurotensin receptor 1 | 0.17% of 330,000 active | P30989 | activation, % at 20 µM | AID 493036 | NTR1-U2OS beta-arrestin-GFP spot imaging, agonist mode;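 active = activation at or above 40% of the spot to cytoplasm intensity ratio, with at least 20 cells analyzed; inconclusive = wells under 20 cells, flagged as cytotoxic or low count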;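 also: 0% = DMSO without peptide and 100% = 100 nM NTR1 peptide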
Target sequence (P30989 whole entry, looked up): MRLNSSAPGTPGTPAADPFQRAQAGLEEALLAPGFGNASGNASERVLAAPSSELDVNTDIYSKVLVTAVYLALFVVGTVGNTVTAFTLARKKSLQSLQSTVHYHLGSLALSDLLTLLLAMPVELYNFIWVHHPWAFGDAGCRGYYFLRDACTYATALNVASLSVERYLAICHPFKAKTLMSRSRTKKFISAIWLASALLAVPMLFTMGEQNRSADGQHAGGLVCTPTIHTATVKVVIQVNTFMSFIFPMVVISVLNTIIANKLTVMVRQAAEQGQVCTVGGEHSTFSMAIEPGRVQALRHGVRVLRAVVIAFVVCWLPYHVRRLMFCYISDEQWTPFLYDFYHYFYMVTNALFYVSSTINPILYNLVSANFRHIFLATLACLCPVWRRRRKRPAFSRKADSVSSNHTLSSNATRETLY
GRK2 aptamer HTS: human GRK2 inhibition via aptamer displacement | P25098 | bead flow cytometry, FAM-aptamer displacement from GRK2 | inhibition of aptamer binding, % at 10 µM | 0.59% of 330,000 active | AID 488847;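 active = inhibition of aptamer binding above 40%, roughly 3 SD of noise, on plates passing a quality check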;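 also: median bead fluorescence of bound FAM aptamer so fluorescent compounds give negative values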
Bfl-1 A1 inh: inhibitors of the anti-apoptotic protein A1, read as caspase activation; MEF A1-2A-BIM cells, Caspase-Glo 3/7 luminescence, 3 h; percent of clofoctol response, vehicle zero; 0.066% of 330,000 active; caspase activation, % (test concentration not listed); AID 2462;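 active = over half of replicate activation scores above 10%, or exactly half above 10 with the replicate mean above 10; inconclusive = replicate mean below 10 yet half the replicates above 10; inactive = over half of replicates below 10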
Beta2AR agonist: activates human beta-2 adrenergic receptor causing internalization; P07550; Am2.2-beta2AR cells, FAP receptor internalization, flow cytometry; response, % (concentration not given with the values); 0.43% of 340,000 active;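 active = response above a set limit, near 3 SD of response in nonfluorescent compounds, cut at about 42% in these data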
VLA-4 inh: inhibition in a human VLA-4 binding assay. VLA-4 expressing cells, ligand binding flow cytometry. inhibition, % (about 7 µM as worked out from the volumes in the protocol). 0.2% of 330,000 active. AID 2557; in the data active = inhibition above about 50%
GRK2 CP1: human GRK2 inhibition confirmation, cherry pick 1. shares compounds with GRK2 aptamer HTS. bead-bound GRK2, FAM-aptamer displacement, flow cytometry. aptamer displacement, % at 10 µM. 4% of 2,000 active;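 active = aptamer displacement above 40%, near three times the noise of non-fluorescent compounds, on plates passing quality checks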;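 also: negative values mostly reflect intrinsic compound fluorescence rather than true enhancement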
Aptamer quench SP: aptamer fluorescence quenching in GRK2 counter-screen | fluorescence response (% of DMSO), % at 10 µM | shares compounds with GRK2 aptamer HTS | AID 504580 | 2,000 tested, under 10 active | Carboxyfluorescein RNA aptamer on beads, flow cytometry quenching; active compounds read low;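 active = compounds that quench the bead-bound fluorescent RNA probe, cutting fluorescence to under half of the solvent control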;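 also: counterscreen run without GRK2 so only probe quenching by compound is measured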
GRK2 confirm 2: confirmation of human GRK2 inhibitors binding RNA aptamer site | shares compounds with GRK2 aptamer HTS | AID 504782 | 360 tested, under 10 active | inhibition of aptamer binding, % at 10 µM | bead-bound GRK2, FAM-aptamer displacement, flow cytometry;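 active = inhibition of aptamer binding above 40%, about triple the noise seen with nonglowing compounds, on plates passing quality control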;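 also: negative values mostly come from compounds that fluoresce themselves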
FAM quench SP: aptamer fluorescence quenching in GRK2 counter-screen; carboxyfluorescein RNA aptamer beads, flow cytometry quenching; active compounds read low; AID 588494; 360 tested, under 10 active; fluorescence response vs DMSO, % at 10 µM; shares compounds with GRK2 aptamer HTS;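 active = response vs DMSO under 50%, meaning signal dropped by over half, treated as fluorescence quencher; inconclusive = no clear call, values can overlap the other calls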;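 also: labelled aptamer on streptavidin beads without GRK2 as a quench counter-screen; 100% = bead fluorescence of DMSO wells and lower means quenching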
Starred values were filed as active, the others as inactive; ? = inconclusive; · = no result shown. Sampled rows, rich in hits. Any-hit rate of the full collection: about 1.3%.

SMILES	NTR1 ag	GRK2 aptamer HTS	Bfl-1 A1 inh	Beta2AR agonist	VLA-4 inh	GRK2 CP1	Aptamer quench SP	others
CC(=O)Nc1nc2c(ccc3ccccc32)s1	0.9	2.0	0.0	0.5	10.6	·	·	GRK2 confirm 2=13.1;FAM quench SP=101.0
CC(NC(=O)COC(=O)c1c[nH]c2ccccc12)c1ccccc1 (stereo unspecified)	-0.3	31.0	0.8	-0.7	0.1	-1.3	99.9
Cc1cc(C)nc(SCNC(=O)c2ccccc2)n1	-0.3	48.0*	-0.3	-9.2	·	-2.0	99.3
O=S(=O)(NCCCc1ccccc1)c1ccccc1	1.2	0.0	0.4	-2.4	10.9	·	·
N#CCc1ccc(NS(=O)(=O)c2ccc(C3CCCCC3)cc2)cc1	·	78.0*	-1.1	-1.1	8.2	0.5	96.5
Cc1onc(-c2ccccc2)c1C(=O)NCC1CCCO1 (stereo unspecified)	-0.1	91.0*	0.4	0.4	2.9	-2.0	98.8
Fc1ccc(-n2nnc(-c3ncc[nH]3)n2)cc1	0.1	2.0	-6.5	·	15.4	·	·
CC(=O)N1CCC(C(=O)NCCOc2cccc(C)c2)CC1	2.3	65.0*	-0.2	1.2	-0.6	-2.2	99.0
COc1ccc(CNC(=O)c2cc3c(=O)n4cccc(C)c4nc3n(CC3CCCO3)c2=N)cc1 (stereo unspecified)	11.3	0.0	0.2	22.8	-6.3	-1.6	96.8
Cc1ccc(C)c(OCCC(=O)Nc2ccc3c(c2)OCO3)c1	1.6	1.0	0.3	-3.3	10.3	·	·
CCN(CC(=O)Nc1c(F)cccc1F)C(=O)Cc1csc(-c2ccccc2)n1	-1.3	2.0	2.0	-1.6	12.4	·	·
CCCCCCCCCCOC(=O)Cn1c(COc2ccccc2)[n+](C)c2ccccc21	30.7	0.0	-1.2	7.8	-10.6	·	·
CC(=O)NCC1COc2ccccc2O1 (stereo unspecified)	-1.8	2.0	-0.5	3.0	7.9	·	·
CC1(C)NC(=O)N(CCCCOc2ccc(Cl)cc2)C1=O	-0.4	70.0*	-0.5	2.5	3.9	-2.9	97.3
Cc1ccc(C)c(N2CCN(C(=O)CCCOc3cc(=O)n(C)c4ccccc34)CC2)c1	21.0	0.0	-1.4	23.2	-0.1	·	·
Cc1ccc(-c2nc(NC(=O)CSc3cc(C)c4ccccc4n3)ns2)cc1	6.7	2.0	-1.7	18.4	-15.8	·	·
COc1cnn(-c2ccc(C)cc2)c(=O)c1Br	-0.3	30.0	-1.4	-2.7	-46.0	-0.1	93.7
CCCNC(=O)C1CC(c2ccccc2C(F)(F)F)=NO1 (stereo unspecified)	-2.7	0.0	0.3	-0.7	-15.3	·	·
CC(Nc1nc(-c2ccc(F)cc2)cs1)c1nc2cc(Cl)c(N3CCCCC3)cc2n1CCCO (stereo unspecified)	3.7	3.0	0.5	2.5	-6.8	·	·
COc1cccc(NC(=O)C2(S(=O)(=O)c3ccc(Cl)cc3)CC2)c1	-0.8	4.0	-0.7	-2.5	11.7	·	·	GRK2 confirm 2=-14.3;FAM quench SP=101.0
Cc1ccc(CS(=O)(=O)c2ncc(Cl)c(C(=O)Nc3nnc(C(C)C)s3)n2)cc1	1.5	0.0	3.2	13.7	2.3	·	·
COc1cccc(N2C(=NC(=O)C3CCCCC3)SC3CS(=O)(=O)CC32)c1 (stereo unspecified)	-0.5	0.0	0.1	-3.8	4.0	·	·
COc1ccc(C(=O)O)cc1N1C(=O)Nc2ccccc2N1O	0.9	78.0*	-0.1	-2.4	21.6	-0.1	100.4
Cc1cnc(NC(=O)c2cc(S(=O)(=O)N(C)C)ccc2N2CCCC2)s1	1.1	0.0	1.1	·	0.1	·	·
O=C(Cc1cccs1)Nc1nc2c(ccc3ccccc32)s1	19.9	0.0	1.2	3.1	4.3	·	·	GRK2 confirm 2=18.6;FAM quench SP=102.0
SMILES	NTR1 ag	GRK2 aptamer HTS	Bfl-1 A1 inh	Beta2AR agonist	VLA-4 inh	GRK2 CP1	Aptamer quench SP	others
COc1cc(OC)c(OC)cc1/C=N/NC(=O)CSc1ccccc1F	-0.8	90.0*	0.7	0.1	6.0	3.8	94.6
CCOC(=O)Nc1ccc2c(c1)nc(CN1CCN(C(C)=O)CC1)n2C	0.3	68.0*	-0.6	1.5	-5.1	-0.5	104.3
COc1ccc(S(=O)(=O)CCC(=O)Nc2c(C)cccc2C)cc1	0.8	6.0	0.7	1.9	-1.1	·	·
O=C(NNc1ccccc1)c1ccccc1	·	·	·	-0.9	·	·	·
O=C(O)CC/C(=N/NC(=O)CNC(=O)c1ccc2c(c1)OCCO2)c1ccccc1	1.7	1.0	?	-23.4	-0.9	0.7	102.8
Cc1ccc(Cn2ncc(Cl)c(Cl)c2=O)cc1	0.8	0.0	-0.9	20.2	-11.7	·	·
O=C(NCCN1CCOCC1)c1cc([N+](=O)[O-])cc([N+](=O)[O-])c1	-0.8	4.0	2.0	-1.2	-4.8	·	·
COc1cccc(CC2(CO)CCCN(Cc3cn[nH]c3-c3cc(C)ccc3C)C2)c1 (stereo unspecified)	-0.2	0.0	0.5	1.0	0.0	2.8	97.4
Cc1cccn2c(=O)c3cc(C(=O)NCc4ccc(F)cc4)c(=N)n(CC4CCCO4)c3nc12 (stereo unspecified)	7.4	7.0	-0.6	5.0	6.5	·	·
COc1ccc(NC(=O)c2ccccc2NC(=O)c2ccccc2)cc1	4.9	41.0*	-0.2	-4.5	12.7	·	·	GRK2 confirm 2=-22.3;FAM quench SP=97.0
CCCc1cc(=O)[nH]c2nnc(SCC(=O)NC3CCCCC3)n12	0.1	1.0	1.3	4.8	9.6	·	·
C=CCOc1ccc(C2C(C(=O)c3ccco3)=C(O)C(=O)N2c2nnc(C)s2)cc1 (stereo unspecified)	1.3	73.0*	-3.7	11.4	6.2	1.9	104.0
COc1ccc(F)cc1CN1CCN(C(=O)c2ccc(S(=O)(=O)N3CCCCCC3)cc2)CC1	·	·	·	5.4	·	·	·
OCCC1CN(Cc2cccc3c2OCO3)CCN1C1CCCCC1 (stereo unspecified)	-0.8	99.0*	-0.3	-1.1	-8.8	0.9	98.1
CC(=O)N1CCc2c(sc(NC(=O)CCS(=O)(=O)c3ccc(C)cc3)c2C#N)C1	0.2	0.0	0.6	2.6	-1.9	·	·	GRK2 confirm 2=23.7;FAM quench SP=100.0
COc1cc(OC)c(OC)cc1CNC(=O)c1cc(S(=O)(=O)N(C)c2ccccc2OC)ccc1C	·	·	·	-1.5	·	·	·
COC(=O)c1cccc2c1NC(=O)C2=O	-0.2	71.0*	-0.7	8.2	-5.9	1.1	103.3
COc1ccc(N2CCN(C(=O)CCCOc3cc(=O)n(C)c4ccccc34)CC2)cc1	1.8	56.0*	1.2	7.3	9.2	-1.3	98.6
